Here are results for ten molecules from paper PMC5540273 (PLoS ONE, 2017).

Some test systems named below: HIPK3; HIPK4; HPK1; HUNK; ICK; IGF1R; INSRR; INSR; IRAK1; IRAK3; IRAK4; ITK.
Common to all, as to conditions: concentration: 1 μM, replicates: in singlicate; n = 1
Another test concerns T1, IKK-alpha.
T1 construct: gene CHUK

For the next test, the system named is T2, IKK-beta.
T2 construct: gene IKBKB

Another test concerns T3, IKK-epsilon.
T3 construct: gene IKBKE

Test [1] deals with JAK1(JH1domain-catalytic).
Test [2] deals with JAK1(JH2domain-pseudokinase).
Test [3] concerns JAK2(JH1domain-catalytic).
Test [4] relates to JAK3(JH1domain-catalytic).
For the next test, the system named is T4, JNK1.
T4 construct: gene MAPK8
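Also: KINOMEscan kinase panel screen.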

Consider `CCc1nc(-c2cccc(C)c2)c(-c2ccncc2)s1`, for which the “%Inh” value in the test with HIPK3 was 0%; in the test with HIPK4, 0%; in the test on HPK1, 8%; in the test with HUNK, 0%; in the test with ICK it was 0%; in the test with IGF1R, 0%. Also, the “%Inh” value in the test with IKK-alpha, with IKK-beta, in the test on IKK-epsilon, with INSRR, in the test with INSR and in the test on IRAK1 was 0% throughout. The “%Inh” value worked out at 0% in the test on IRAK3; 0% in the test with IRAK4; 4% in the test with ITK; 0% in test [1]; 41% in [2]; 1% in test [3]. For the same molecule, the “%Inh” value is 0% in [4] and 57% in the test with JNK1.
In the case of `Cc1nn2c(=O)cc(N3CCOCC3)nc2n1Cc1cccc(Cl)c1Cl` [GSK2342769], the “%Inh” value in the test on HIPK3 is 38%; in the test on HIPK4, 0%; with HPK1, 32%; in the test on HUNK, 0%; in the test with ICK it was 2%; with IGF1R, 5%. Further, the “%Inh” value is recorded as 19% with IKK-alpha; 18% in the test with IKK-beta; 5% with IKK-epsilon; 0% in the test with INSRR; 0% with INSR; 75% in the test on IRAK1. The “%Inh” value in the test with IRAK3 was determined as 16%; in the test on IRAK4, 16%; in the test on ITK it was 14%; in test [1], 10%; in [2], 0%; in [3] it was 6%. In addition, the “%Inh” value in [4] stood at 0%; with JNK1 it was 10%.
Consider `O=C(Nc1n[nH]c2cc(-c3ccccc3F)ccc12)C1CC1` [SB-733371], for which the “%Inh” value with HIPK3 was 3%; with HIPK4, 0%; with HPK1 it was 8%; in the test on HUNK it was 0%; in the test on ICK, 32%; in the test with IGF1R it was 0%. For the same molecule, the “%Inh” value in the test with IKK-alpha turned out to be 0%; with IKK-beta, 0%; in the test on IKK-epsilon it was 0%; in the test with INSRR it was 9%; in the test on INSR it was 0%; in the test on IRAK1 it was 0%. Besides, the “%Inh” value in the test on IRAK3 came to 0%; in the test on IRAK4 it was 0%; in the test on ITK it was 0%; in test [1], 0%; in test [2] it was 17%; in test [3] it was 27%. Besides, the “%Inh” value in test [4] turned out to be 0%; in the test on JNK1, 33%.
Take `O=c1cc(N2CCOCC2)nc2n(Cc3ccc(F)c(Cl)c3)ccn12` [GSK2297099]: the “%Inh” value in the test on HIPK3 is given as 23%; in the test with HIPK4, 0%; in the test on HPK1, 25%; in the test on HUNK, 0%; in the test on ICK, 16%; in the test on IGF1R, 0%. Moreover, the “%Inh” value is listed as 3% in the test on IKK-alpha; 17% with IKK-beta; 0% with IKK-epsilon; 0% in the test on INSRR; 23% in the test on INSR; 10% in the test on IRAK1. For the same molecule, the “%Inh” value is on record as 0% in the test on IRAK3; 16% in the test with IRAK4; 1% in the test on ITK; 19% in test [1]; 0% in test [2]; 100% in [3]. The “%Inh” value in [4] worked out at 0%; in the test with JNK1 it was 21%.
Take `Cc1nc(N(C)[C@H]2CN(C(=O)CC#N)CC[C@H]2C)c2cc[nH]c2n1`: the “%Inh” value worked out at 9% in the test with HIPK3; 0% in the test with HIPK4; 0% in the test with HPK1; 0% in the test on HUNK; 0% in the test on ICK; 0% with IGF1R. The “%Inh” value with IKK-alpha is on record as 0%; in the test with IKK-beta, 5%; with IKK-epsilon, 0%; with INSRR, 0%; in the test on INSR it was 0%; in the test on IRAK1 it was 0%. The “%Inh” value with IRAK3 turned out to be 0%; in the test on IRAK4, 0%; in the test on ITK, 5%; in test [1], 11%; in [2] it was 0%; in [3] it was 69%. Moreover, the “%Inh” value in test [4] was 97.6%; with JNK1 it was 1%.
`CCC(=O)c1c(-c2ccccc2)c2cc(Cl)ccc2c(=O)n1Cc1ccc(C(=O)O)cc1`: the “%Inh” value in the test with HIPK3, in the test on HIPK4, in the test with HPK1, in the test with HUNK, in the test on ICK and with IGF1R was 0% throughout. Further, the “%Inh” value in the test with IKK-alpha, in the test with IKK-beta, with IKK-epsilon, in the test with INSRR, with INSR and in the test on IRAK1 was 0% throughout. In addition, the “%Inh” value in the test on IRAK3 is reported as 0%; in the test on IRAK4, 0%; in the test with ITK it was 12%; in test [1] it was 9%; in test [2] it was 0%; in test [3] it was 0%. Also, the “%Inh” value in test [4] was found to be 0%; in the test with JNK1, 95.2%.
Consider `CN(C)c1cc(-c2ccc3c(N)n[nH]c3c2)nc(N)n1` [GSK2219329], for which the “%Inh” value is listed as 17% in the test with HIPK3; 0% in the test with HIPK4; 26% in the test on HPK1; 2% in the test on HUNK; 4% in the test with ICK; 14% with IGF1R. Besides, the “%Inh” value with IKK-alpha worked out at 0%; in the test on IKK-beta, 0%; with IKK-epsilon, 40%; in the test with INSRR, 0%; with INSR it was 0%; with IRAK1 it was 0%. Also, the “%Inh” value in the test with IRAK3 turned out to be 0%; with IRAK4, 0%; with ITK, 6%; in test [1], 6%; in test [2], 7%; in test [3], 0%. Besides, the “%Inh” value (in test [4]; in the test with JNK1) was 0% each time.
In the case of `Cc1cccc(-c2cc(-c3c[nH]nc3-c3ccccn3)ccn2)c1` [GW679395], the “%Inh” value in the test with HIPK3 turned out to be 13%; in the test on HIPK4 it was 0%; in the test on HPK1, 32%; with HUNK, 10%; with ICK, 9%; with IGF1R, 0%. Further, the “%Inh” value in the test on IKK-alpha is recorded as 4%; in the test with IKK-beta, 25%; in the test on IKK-epsilon, 21%; with INSRR it was 0%; with INSR, 1%; in the test with IRAK1, 34%. The “%Inh” value with IRAK3 is reported as 1%; in the test on IRAK4, 18%; in the test on ITK, 4%; in test [1] it was 5%; in test [2], 0%; in test [3], 8%. The figures for the “%Inh” value (in test [4]; with JNK1) were 0% and 56%, respectively.
For `Nc1n[nH]c2nnc(-c3ccccc3)c(-c3ccccc3)c12` [GW554060], the “%Inh” value in the test on HIPK3 stood at 68%; in the test on HIPK4, 0%; in the test on HPK1, 27%; in the test with HUNK it was 5%; in the test on ICK it was 0%; in the test on IGF1R, 0%. Further, the “%Inh” value with IKK-alpha was 28%; in the test with IKK-beta it was 0%; with IKK-epsilon, 0%; in the test with INSRR, 0%; in the test with INSR it was 3%; with IRAK1 it was 12%. The “%Inh” value in the test on IRAK3 stood at 9%; with IRAK4, 19%; with ITK it was 12%; in test [1], 21%; in test [2], 0%; in [3], 10%. In addition, the “%Inh” value turned out to be 0% in [4] and 19% in the test with JNK1.
For the molecule `COc1cccc(-n2cnc3c(N)ncnc32)c1` [SKF-97416], the “%Inh” value amounted to 26% with HIPK3; 13% with HIPK4; 0% in the test with HPK1; 16% in the test on HUNK; 34% with ICK; 0% in the test on IGF1R. The “%Inh” value is recorded as 50% in the test on IKK-alpha; 32% in the test with IKK-beta; 0% with IKK-epsilon; 5% with INSRR; 0% with INSR; 38% in the test with IRAK1. The “%Inh” value in the test with IRAK3 is recorded as 42%; with IRAK4, 0%; in the test with ITK, 0%; in test [1], 0%; in test [2] it was 58%; in test [3], 44%. Further, the “%Inh” value came to 19% in [4] and 0% in the test on JNK1.
